Twelve compounds from PMC5540273 (PLoS ONE, 2017) can be followed below.
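Also: KINOMEscan kinase panel screen.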

The subject of the test is FLT1. The conditions noted are these: concentration: 1 μM, replicates: in singlicate; n = 1.
As for `O=C(NCCNc1ccnc(Nc2ccc(F)cc2)n1)c1cc2ccccc2s1` [GSK1379874], the “%Inh” value is listed as 19%.

For `Cc1nnc(-c2ccc3occ(-c4ccc(C(C)O)cc4)c3c2)o1` (stereo not drawn), the “%Inh” value is listed as 16%. To `NS(=O)(=O)CCc1cccc(Nc2nccc(-c3c(-c4cccc(NC(=O)c5c(F)cccc5F)c4)nn4ccccc34)n2)c1` [GSK336735] belongs 99.3%; to `NS(=O)(=O)c1cccc(-c2ccc3nccc(-c4cccc(S(N)(=O)=O)c4)c3c2)c1` [GW867253], 0%; to `Cc1nnc(-c2ccc(C)c(-c3ccc(C(=O)Nc4ccc(NS(C)(=O)=O)cc4)cc3)c2)o1` [GW702865], 25%. To `Cl.Nc1ncnc2occ(-c3ccc(NC(=O)Nc4cc(C(F)(F)F)ccc4F)cc3)c12` [SB-707548] belongs 99.5%. As to `O=C(NCCCN1CCOCC1)c1cccc(Nc2nccc(Nc3ccc(Oc4ccccc4)cc3)n2)c1` [GW663929], the “%Inh” value is listed as 30%. To `O=C(c1ccc(-c2cc(-c3c[nH]nc3-c3ccccn3)ccn2)cc1)N1CCOCC1` [GW812171] belongs 0%.

For the compound `CN1c2ccc(NCc3ccc(F)cc3)cc2-c2c(cnn2C)S1(=O)=O`, the “%Inh” value stood at 0%. For `Cc1nnc(-c2ccc3ncc(-c4ccc(S(C)=O)cc4)n3c2)o1` (stereo not drawn), the “%Inh” value stood at 0%.

Take `COc1cc2ncn(-c3cc(OCc4sccc4Cl)c(C(N)=O)s3)c2cc1OC` [GSK448459]: the “%Inh” value came out at 15%. The same measure for `[2H]C([2H])(c1cccc(C(F)(F)F)c1C)n1ccn2c(=O)nc(N3CCOCC3)cc12` [GSK2336394]: 22%.
